From PubChem BioAssay
A selection: hits, their analogues and other compounds. The true share with any hit is near 1.2%.
TLR9-MyD88 inh: TLR9-MyD88 interaction inhibition | Q9NR96+Q99836 | CHO BLA complementation TLR9-MyD88, CCF4 FRET ratio | inhibition, % at 4.98 µM | hit rate 0.21% among 340,000 | AID 504734;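 active = inhibition above the mean over all tested compounds plus 3 SD, cut at about 21% in these data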
TLR4-MyD88 BLA: inhibitors of human TLR4-MyD88 binding; O00206+Q99836; HeLa CL3-4 TLR4/MyD88 BLA complementation, FRET ratio; inhibition, % at 8.4 µM; hit rate 0.18% among 200,000; AID 861; in the data active = inhibition above about 25%
Neddylation inh: inhibitors of human cullin neddylation | P61081+Q13564 | TR-FRET cullin neddylation, biochemical | inhibition, % at 25 µM | hit rate 0.58% among 360,000 | AID 651699; in the data active = inhibition above about 36%
Target sequence (P61081 whole entry, looked up): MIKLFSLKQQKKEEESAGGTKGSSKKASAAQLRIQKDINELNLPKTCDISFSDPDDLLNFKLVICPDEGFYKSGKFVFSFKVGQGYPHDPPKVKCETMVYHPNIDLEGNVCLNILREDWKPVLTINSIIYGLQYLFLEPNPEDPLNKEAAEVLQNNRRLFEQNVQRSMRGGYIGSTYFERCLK
Target sequence (Q13564 whole entry, looked up): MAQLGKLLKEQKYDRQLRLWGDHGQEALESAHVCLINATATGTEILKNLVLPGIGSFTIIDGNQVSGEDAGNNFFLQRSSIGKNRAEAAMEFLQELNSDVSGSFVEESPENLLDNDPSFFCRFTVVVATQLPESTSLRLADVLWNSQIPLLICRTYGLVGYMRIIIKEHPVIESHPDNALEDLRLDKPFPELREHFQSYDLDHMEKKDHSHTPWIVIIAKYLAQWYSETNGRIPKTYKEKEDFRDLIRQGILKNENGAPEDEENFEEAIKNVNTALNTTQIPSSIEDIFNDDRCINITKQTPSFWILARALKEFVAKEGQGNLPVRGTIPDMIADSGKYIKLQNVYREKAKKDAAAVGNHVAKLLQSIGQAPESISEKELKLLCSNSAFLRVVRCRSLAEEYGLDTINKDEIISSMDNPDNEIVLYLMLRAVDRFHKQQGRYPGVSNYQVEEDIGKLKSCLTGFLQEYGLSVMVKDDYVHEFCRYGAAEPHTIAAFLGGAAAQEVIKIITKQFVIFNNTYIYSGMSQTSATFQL
NPR1 activator: GC-A (human) enzyme activation. hit rate 0.14% among 370,000. HEK293 GC-A cells, cGMP TR-FRET, EC30 ANP; 0% at EC30 ANP, 100% saturating ANP. P16066. activation, % at 10 µM. AID 1671463; in the data active = activation above about 40%
NPR2 activator: GC-B (human) receptor activation | P20594 | hit rate 0.11% among 370,000 | HEK293-GC-B cells, CNP EC30, cGMP TR-FRET; 0% at EC30 CNP, 100% saturating CNP | activation, % at 10 µM | AID 1920062;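 active = activation at 10 µM reaching about 35% in either raw or pattern-adjusted values, limit read from the data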
NOD2-RIPK2 inh: inhibitors of human NOD2-RIPK2 interaction. O43353. CHO BLA complementation NOD2-RIPK2, CCF4 ratio. inhibition, % at 4.98 µM. hit rate 0.38% among 360,000. AID 624267; in the data active = inhibition above about 21%
TLR9-MyD88 cf: TLR9-MyD88 interaction inhibition, confirmation; inhibition, % at 4.98 µM; shares compounds with TLR9-MyD88 inh; AID 540250; hit rate 51% among 680; CHO TLR9/MyD88 BLA complementation, CCF4 FRET ratio;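 active = mean inhibition across three repeats above about 21% taken from the earlier screen, limit read from the data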;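 also: blue over green emission ratio reports constitutive TLR9 MyD88 association via BLA complementation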
BLA counter-1: beta-lactamase reporter inhibition, counter-screen artifact; inhibition, % at 4.98 µM; shares compounds with TLR9-MyD88 inh; hit rate 7% among 680; AID 540251; CHO-BLA cells, CCF4 FRET ratio, BLA reporter;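 active = mean inhibition above a 50% cutoff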;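 also: counterscreen of TLR9-MyD88 hits on CMV-driven BLA in CHO-K1 cells; higher means less blue over green ratio so more BLA blockade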
TLR9 CHO cytotox: counter-screen for TLR9-MyD88 inhibitors: cytotoxicity in CHO cells; luminescence; hit rate 39% among 680; AID 588336; inhibition, % at 4.98 µM; shares compounds with TLR9-MyD88 inh; in the data active = inhibition above about 11%
NOD2-RIPK2 conf: confirmation of human NOD2-RIPK2 interaction inhibitors; shares compounds with NOD2-RIPK2 inh; CHO cells, NOD2-RIPK2 BLA complementation, CCF4 FRET; inhibition, % at 4.98 µM; hit rate 70% among 1,200; AID 624370;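 active = mean inhibition across replicates above a set limit taken from the earlier primary screen, cut at about 21% in these data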
BLA counter-2: counter-screen for NOD2-RIPK2 interaction inhibitors: BLA reporter | shares compounds with NOD2-RIPK2 inh | hit rate 57% among 1,200 | AID 624371 | inhibition, % at 4.98 µM | CHO BLA reporter, CCF4 FRET ratio, counterscreen;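 active = mean inhibition above the low-control mean inhibition plus three low-control SD, cut at about 11% in these data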
A number is an active result.

CN(C)c1ccc(/C=C/c2cc[n+](C)c3ccccc23)cc1 was read as TLR9-MyD88 inh inactive, TLR4-MyD88 BLA inactive, Neddylation inh inactive, NPR1 activator inactive, NPR2 activator inactive and NOD2-RIPK2 inh inactive.
Screening CN/C=C(/Cl)P(=O)(OC(C)C)OC(C)C returned TLR9-MyD88 inh inactive, Neddylation inh inactive, NPR1 activator inactive, NPR2 activator inactive and NOD2-RIPK2 inh inactive.
CC(=O)OC1C(=O)OCC23CCC4(C)OC4C2OC2CC(OC(=O)C=CC=CC(=O)OCCC1C)C3(C)C21CO1 (stereo not drawn) was read as TLR9-MyD88 inh inactive, Neddylation inh inactive, NPR1 activator inactive, NPR2 activator inactive, NOD2-RIPK2 inh 31, NOD2-RIPK2 conf 25 and BLA counter-2 inactive.
`Cc1cccc(C)c1-n1nnnc1C(c1cccs1)N1CCC2(CC1)C(=O)NCN2c1ccccc1` (stereo not drawn) gave Neddylation inh inactive, NPR1 activator inactive, NPR2 activator inactive and NOD2-RIPK2 inh inactive.
Screening CC12CC(=O)C3C(CCC4CC(=O)C=CC43C)C1CCC2=O (stereo not drawn) returned TLR9-MyD88 inh inactive, Neddylation inh inactive, NPR1 activator inactive, NPR2 activator inactive and NOD2-RIPK2 inh inactive.
`O=[N+]([O-])c1c(Cl)c(Cl)c(Cl)c(Cl)c1Cl` gave TLR9-MyD88 inh inactive, Neddylation inh inactive, NPR1 activator inactive, NPR2 activator inactive and NOD2-RIPK2 inh inactive.
C[CH2][Hg][S]c1ccccc1C(=O)O was read as TLR9-MyD88 inh 52, Neddylation inh inactive, NPR1 activator inactive, NPR2 activator inactive, NOD2-RIPK2 inh active, TLR9-MyD88 cf 48, BLA counter-1 inactive, TLR9 CHO cytotox 97, NOD2-RIPK2 conf active and BLA counter-2 inactive.
`CCCCCCC(=O)N/N=C/c1c(O)n(C(C)CC)c(=S)[nH]c1=O` (stereo not drawn) gave TLR9-MyD88 inh inactive, Neddylation inh inactive, NPR1 activator inactive, NPR2 activator inactive and NOD2-RIPK2 inh inactive.
Nc1cc(Cl)c2nonc2c1[N+](=O)[O-] was read as TLR9-MyD88 inh 52, TLR4-MyD88 BLA inactive, Neddylation inh inactive, NPR1 activator inactive, NPR2 activator inactive, NOD2-RIPK2 inh 74, TLR9-MyD88 cf 48, BLA counter-1 inactive, TLR9 CHO cytotox 97, NOD2-RIPK2 conf 76 and BLA counter-2 21.
For CC(=O)OC1C(O)C(C)OC(OC2C(OC(=O)C3CCC4C(C3)OC3(CC(OC(=O)/C=C/c5ccccc5)C(C)CO3)C43CO3)OC(C)C(O)C2OC(C)=O)C1O (stereo not drawn) the results were TLR9-MyD88 inh inactive, Neddylation inh inactive, NPR1 activator inactive, NPR2 activator inactive, NOD2-RIPK2 inh 23, NOD2-RIPK2 conf 28 and BLA counter-2 inactive.
`CCOC(=O)[C@]12Cc3cc(C)ccc3[C@H]1N(C1CCCCC1)C(=O)c1cc(OC)ccc12` gave Neddylation inh inactive, NPR1 activator inactive, NPR2 activator inactive, NOD2-RIPK2 inh 62, NOD2-RIPK2 conf 73 and BLA counter-2 inactive.
Screening O=C1NCN(c2ccccc2)C12CCN(C(c1ccccc1OC(F)(F)F)c1nnnn1-c1ccc3c(c1)OCCO3)CC2 (stereo not drawn) returned Neddylation inh inactive, NPR1 activator inactive, NPR2 activator inactive and NOD2-RIPK2 inh inactive.
CCOC(=O)[C@]12Cc3ccccc3[C@H]1N(C)C(=O)c1cc(OC)ccc12 was read as Neddylation inh inactive, NPR1 activator inactive, NPR2 activator inactive and NOD2-RIPK2 inh inactive.
COC(=O)C1C(c2ccc(F)cc2)CC2CCC1N2C (stereo not drawn) was read as NPR1 activator inactive and NPR2 activator inactive.
`CC1=NCCc2c1[nH]c1cc(O)ccc21` gave TLR9-MyD88 inh 32, Neddylation inh inactive, NPR1 activator inactive, NPR2 activator inactive, NOD2-RIPK2 inh 54, TLR9-MyD88 cf 26, BLA counter-1 inactive, TLR9 CHO cytotox inactive, NOD2-RIPK2 conf 49 and BLA counter-2 51.
CCOP(=O)(CCP(=O)(OCC)OCC)OCC.C[CH2][Sn]([Cl])([Cl])[CH2]C was read as TLR9-MyD88 inh inactive, Neddylation inh inactive, NPR1 activator inactive, NPR2 activator inactive, NOD2-RIPK2 inh 25, NOD2-RIPK2 conf 51 and BLA counter-2 inactive.
`Cc1[nH]nc2ccc(-c3cncc(OC[C@@H](N)Cc4c[nH]c5ccccc45)c3)cc12` gave TLR9-MyD88 inh inactive, Neddylation inh inactive and NOD2-RIPK2 inh inactive.
For CC(=O)OC1(C)CC(C)C(=O)C(C(O)CC2CC(=O)NC(=O)C2)C1 (stereo not drawn) the results were TLR9-MyD88 inh inactive, Neddylation inh inactive, NPR1 activator inactive, NPR2 activator inactive, NOD2-RIPK2 inh 28, NOD2-RIPK2 conf 23 and BLA counter-2 inactive.
For COc1ccc(CC(=O)N2CCN(C)CC2)cc1 the results were TLR9-MyD88 inh inactive, TLR4-MyD88 BLA inactive, Neddylation inh inactive, NPR1 activator inactive, NPR2 activator inactive and NOD2-RIPK2 inh inactive.
For CC1=CC2OC3CC4OC(=O)C=CC=CC(C(C)O)OCC(O)C(C)CC(=O)OCC2(CC1O)C4(C)C31CO1 (stereo not drawn) the results were TLR9-MyD88 inh inactive, Neddylation inh inactive, NPR1 activator inactive, NPR2 activator inactive, NOD2-RIPK2 inh 22, NOD2-RIPK2 conf 21 and BLA counter-2 inactive.
CCOC(=O)[C@]12Cc3cc(OC)ccc3[C@H]1N(C1CCCCC1)C(=O)c1cc(OC)ccc12 was read as Neddylation inh inactive, NPR1 activator inactive, NPR2 activator inactive, NOD2-RIPK2 inh 40, NOD2-RIPK2 conf 26 and BLA counter-2 inactive.
For CC1=CC2OC3CC4OC(=O)C=CC=CC(=O)OCCC(C)C(O)C(=O)OCC2(CC1O)C4(C)C31CO1 (stereo not drawn) the results were TLR9-MyD88 inh inactive, Neddylation inh inactive, NOD2-RIPK2 inh 29, NOD2-RIPK2 conf 28 and BLA counter-2 inactive.
`CCOC(=O)c1c(C)n(Cc2ccccc2)c2ccc(OCC(O)CNC(C)(C)C)cc12` (stereo not drawn) gave TLR9-MyD88 inh inactive, Neddylation inh inactive, NPR1 activator inactive, NPR2 activator inactive and NOD2-RIPK2 inh inactive.
